HPGD inh = qHTS Assay for Inhibitors of HPGD (15-Hydroxyprostaglandin Dehydrogenase); Potency, µM, for the others: top-dose activity change, negative = inhibition, hits mostly inhibitors; hit rate 4.3% among 150,000; 15-hydroxyprostaglandin dehydrogenase [NAD(+)] (Homo sapiens), P15428; AID 894, 2007; purified HPGD, NADH fluorescence kinetic, PGE2 substrate; active = well fitted inhibition curve with a large enough effect, not every such curve was filed as active; inconclusive = small, poorly fitted or top-dose-only effect, or another doubt; inactive = no such curve, though single readings can be large or run the other way; note: potency is the fitted concentration of half-maximal effect
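20 nM HPGD preincubated 15 min at room temperature with compound in 50 mM Tris-HCl pH 8, 0.01% Tween 20. Started with 1 mM NAD+ and 30 uM prostaglandin E2; NADH fluorescence (360/450 nm) read 5 times over 30-s intervals, last minus first.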
ALDH1A1 inh = qHTS Assay for Inhibitors of Aldehyde Dehydrogenase 1 (ALDH1A1) | Potency, µM (titrated, usually from 75.3 µM), for inactives: top-dose activity, negative = inhibition, hits mostly inhibitors | hit rate 7.3% among 220,000 | AID 1030, 2008 | Aldehyde dehydrogenase 1A1 (Homo sapiens), P00352 | Purified ALDH1A1, NADH fluorescence, propionaldehyde substrate; active = well fitted inhibition curve with a large enough effect, not every such curve was filed as active; inconclusive = small, poorly fitted or top-dose-only effect, or another doubt; inactive = no such curve, though single readings can be large or run the other way;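 note: potency is the fitted concentration of half-maximal effect; plate controls were no enzyme wells and a reference inhibitor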
12-hLO inh = qHTS Assay for Inhibitors of 12-hLO (12-human lipoxygenase); Polyunsaturated fatty acid lipoxygenase ALOX12 (Homo sapiens), P18054; purified 12-hLO, xylenol orange hydroperoxide absorbance; Potency, µM (highest dose often 57.1 µM), for inactives: top-dose activity change, negative = inhibition, usual class: inhibitors; hit rate 0.12% among 150,000; note: potency is the fitted concentration of half-maximal effect; nearly all actives have a fitted effect of over 55% in size
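Lipoxygenase turnover measured by absorbance at 573 and 405 nm after Fe-XO development. Human 12hLO 150 nM, arachidonate 40 uM, pH 7.0 Hepes buffer with detergent; 15 min compound preincubation, 30 min reaction.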
NPSR antag = qHTS Assay for Antagonists of the Neuropeptide S Receptor: cAMP Signal Transduction; CHO-NPSR cells, cAMP TR-FRET, antagonist mode; Potency, µM (top dose mostly 38.3 µM), for the others: at the top dose activity change, negative = inhibition, actives largely listed as inhibitors; hit rate 1% among 220,000; note: potency is the fitted concentration of half-maximal effect; nearly all actives have a fitted effect of over 50% in size
Target sequence (Q6W5P4 whole entry, looked up): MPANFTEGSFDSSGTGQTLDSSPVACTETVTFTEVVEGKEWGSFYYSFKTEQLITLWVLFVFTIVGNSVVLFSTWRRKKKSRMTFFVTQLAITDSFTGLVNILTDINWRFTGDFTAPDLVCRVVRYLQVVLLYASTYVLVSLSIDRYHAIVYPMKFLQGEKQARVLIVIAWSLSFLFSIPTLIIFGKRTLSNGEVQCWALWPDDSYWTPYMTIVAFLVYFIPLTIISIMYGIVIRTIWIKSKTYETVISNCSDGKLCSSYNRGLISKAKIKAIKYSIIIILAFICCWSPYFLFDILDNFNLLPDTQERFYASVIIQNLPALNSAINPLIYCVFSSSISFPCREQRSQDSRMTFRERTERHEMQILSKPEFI
IMPase Li inh = qHTS Assay for Identifying the Cell-Membrane Permeable IMPase Inhibitors: Potentiation with Lithium | CHO-M1 cells, IP1 TR-FRET (IP-One), carbachol + lithium | Potency, µM (doses to about 59.4 µM), for the others: top-dose activity, negative = IMPase inhibition, actives largely listed as inhibitors | hit rate 0.35% among 210,000 | AID 1457, 2008;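 note: IP1 builds up when IMPase is blocked and the TR-FRET signal falls; potency is the fitted concentration of half-maximal effect; plate controls were basal vehicle for no effect and high inhibitor control for full effect; nearly all actives have a fitted effect of over 50% in size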
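Readout is a homogeneous TR-FRET IP1 immunoassay (Ex 320, Em 665 and 620), where raised cytosolic IP1 lowers signal. Cells were CHO-M1 treated 30 min at 37C with test compounds plus a little lithium; AC50 values came from Hill-equation fitting.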
IMPase inh = qHTS Assay for Identifying the Cell-Membrane Permeable IMPase Inhibitors | CHO-M1 cells, IP1 accumulation, HTRF TR-FRET ratio | inhibition (IP1 accumulation), % at 46.1 µM | 120,000 tested, under 10 active | AID 901, 2007; active = well fitted curve in the direction sought with a large enough effect in the signal ratio, not every such curve was filed as active; inconclusive = small, poorly fitted or top-dose-only effect, or a change in a side signal; inactive = no such curve, though single readings can be large or run the other way; the % refers to the signal ratio;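 note: cells stimulated with carbachol in lithium chloride buffer; plate controls were DMSO basal wells for no effect and reference inhibitor wells for full effect; higher means more IMPase inhibition seen as more IP1 and lower FRET ratio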
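Cellular IMPase inhibition is scored as a rise in cytosolic IP1, detected by competitive TR-FRET between d2-labelled IP1 and a europium anti-IP1 antibody. M1-expressing CHO cells were stimulated with carbachol for 30 min at 37C, with lithium (50 mM LiCl) present in the buffer.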
The depositor's hits bear a star; ? = inconclusive; / = no result given; [ ] = remark or other dose. Only some compounds are listed: those with a hit (about 8.9% of all), similar ones and a draw of the others. Unless noted, calls come from the whole dose curve; as a rule, active = well fitted curve in the direction sought with a large enough effect; inconclusive = small, poorly fitted or top-dose-only effect, or another doubt; inactive = no such curve, though single readings can be large; an effect the other way counts as inactive or inconclusive. Unless noted, % is set by controls: 0 for no effect and ±100 for the full control effect.

SMILES	HPGD inh	ALDH1A1 inh	12-hLO inh	NPSR antag	IMPase Li inh	IMPase inh
CCN(CC)c1ccc(C=N/C(C#N)=C(\N)C#N)cc1	-1%	11µM*	-21%	-25%[46.1 µM]	11%[38.3 µM]	?
COc1cccc(C(=O)Nc2ccc(S(=O)(=O)Nc3onc(C)c3C)cc2)c1	35µM*	15%	1%	-8%[46.1 µM]	-11%[38.3 µM]	7
Cc1ccc(/C=C/C(=O)NCc2cccs2)o1	/	4µM*	/	-9%	12%	/
COc1ccc(CNc2cc(-c3ccccc3Cl)ncn2)c(OC)c1	/	-11%	/	/	20%	/
CN(CCO)c1ccc([N+](=O)[O-])cc1C(=O)O	-20%	22µM*	2%	-2%[46.1 µM]	11%	-4
COc1cc(/C=C2/C(=O)N=C(N)N2C)cc(OC)c1OC	16µM*	?	-6%	-3%[46.1 µM]	51%[38.3 µM]	12
CCc1ccc(NC(=O)CC2NCCNC2=O)cc1 (centres undefined)	-12%	7%	-2%	-9%[46.1 µM]	21%[38.3 µM]	-2
CSc1nc2sc3c(c2c2nncn12)CCC3	-12%	7.9µM*	2%	-4%	1%	/
C=CCn1c(C)cc(/C([O-])=C(/C(=S)Nc2ccc(OC(F)F)cc2)[n+]2ccc(N(C)C)cc2)c1C	/	?	/	-33%	22%	/
CCCCC1(CCCC)NC(=S)N(Nc2ccc(C)cc2)C1=O	-10%	-3%	-8%	-9%[46.1 µM]	-6%[38.3 µM]	7
CCOC(=O)CSc1ncnc2c1cnn2-c1ccc(C)cc1C	/	-1%	/	-8%	-6%	/
COc1ccc(NC(=O)Nc2ccccc2F)c(C)c1	/	-4%	/	7%	2%	/
O=C(NCc1cccnc1)c1cc(Sc2ccccc2Cl)nc2ccccc12	-7%	7.9µM*	-5%	-4%	15%	/
CCOC(=O)CN1C(=O)S/C(=C/c2ccc(OC)c([N+](=O)[O-])c2)C1=O	16µM*	13µM*	1%	2%	4%	/
O=C(CN1CCCCC1)N1CCN(C(=O)CN2CCCCC2)CC1	-4%	2%	-5%	-6%[46.1 µM]	-26%[38.3 µM]	-8
COc1cc2c(cc1NC(=O)CN1CCN(S(=O)(=O)c3ccc(C)cc3)CC1)oc1ccccc12	?	7%	0%	-15%[46.1 µM]	?	?
COCC(=O)NC1CCN(C(=O)NCc2ccccc2)CC1	-15%	3%	0%	3%[46.1 µM]	-15%[38.3 µM]	10
COc1ccccc1N1CC(C(=O)OC(C)C(=O)N2CCCc3ccccc32)CC1=O (centres undefined)	-11%	1%	-1%	-8%[46.1 µM]	-15%[38.3 µM]	0
CC(CCc1ccccc1)NC(=O)CN1CCSc2ccccc21 (centres undefined)	/	13µM*	/	-28%	-7%	/
O=C1c2ccccc2NC2(CCCCC2)N1N=C1CCCCC1	?	?	0%	-2%	-1%	/
Cc1cc(=O)[nH]c(=O)n1Cc1ccccc1	/	3%	/	18%	4%	/
CCOC(=O)C1=C(C)NC(=S)NC1c1cc(C)sc1C (centres undefined)	/	40µM*	/	-10%	12%	/
CSCCC1NC(=O)N(CC(=O)Nc2ccc(Br)cc2Br)C1=O (centres undefined)	/	16%	/	-13%	/	/
S=c1[nH]nc(-c2cccs2)n1/N=C/c1cn(-c2ccccc2)nc1-c1cccs1	/	/	/	-15%	/	/
COc1ccc(NC(=O)C2=C(C)C(=O)OC23CCC(C)CC3)c(OC)c1 (centres undefined)	-6%	-1%	-7%	-17%[46.1 µM]	25%[38.3 µM]	1
Nc1nonc1C(=O)OCC(=O)N1CCCCC1	-5%	?	0%	6%[46.1 µM]	-5%[38.3 µM]	4

From PubChem
